An excerpt weighted towards active compounds, which were near 2.5% of everything screened.
rCAG RNA binder = molecules binding r(CAG) RNA repeats; inhibition, % at 3 µM; 1.3% of 370,000 active; AID 651821; r(CAG) RNA repeat, TO-PRO-1 dye displacement fluorescence;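 active = inhibition above the plate cutoff, the mean of all test compounds on that plate plus 3 SD, cut at about 35% in these data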;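 also: higher means more dye released from RNA so lower well fluorescence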
PG9 binder = small molecules binding HIV-1 gp120 antibody PG9 | inhibition, % at 6.7 µM | 0.43% of 360,000 active | TR-FRET gp120-PG9 antibody binding | AID 624416; in the data active = inhibition above about 8.5%
ABCB6 inh MLPCN = blocks the human ABCB6 transporter; Q9NP58; K562-ABCB6 porphyrin accumulation, flow cytometry, 1 h; stronger effect = lower value; fluorescence ratio to DMSO, % at 10 µM; 0.19% of 360,000 active; AID 602162;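 active = fluorescence ratio to DMSO below 75%, the collection mean minus 3 SD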;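 also: signal is porphyrin accumulated inside mitochondria; lower ratio means ABCB6 inhibition with less porphyrin fluorescence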
Target sequence (Q9NP58 whole entry, looked up): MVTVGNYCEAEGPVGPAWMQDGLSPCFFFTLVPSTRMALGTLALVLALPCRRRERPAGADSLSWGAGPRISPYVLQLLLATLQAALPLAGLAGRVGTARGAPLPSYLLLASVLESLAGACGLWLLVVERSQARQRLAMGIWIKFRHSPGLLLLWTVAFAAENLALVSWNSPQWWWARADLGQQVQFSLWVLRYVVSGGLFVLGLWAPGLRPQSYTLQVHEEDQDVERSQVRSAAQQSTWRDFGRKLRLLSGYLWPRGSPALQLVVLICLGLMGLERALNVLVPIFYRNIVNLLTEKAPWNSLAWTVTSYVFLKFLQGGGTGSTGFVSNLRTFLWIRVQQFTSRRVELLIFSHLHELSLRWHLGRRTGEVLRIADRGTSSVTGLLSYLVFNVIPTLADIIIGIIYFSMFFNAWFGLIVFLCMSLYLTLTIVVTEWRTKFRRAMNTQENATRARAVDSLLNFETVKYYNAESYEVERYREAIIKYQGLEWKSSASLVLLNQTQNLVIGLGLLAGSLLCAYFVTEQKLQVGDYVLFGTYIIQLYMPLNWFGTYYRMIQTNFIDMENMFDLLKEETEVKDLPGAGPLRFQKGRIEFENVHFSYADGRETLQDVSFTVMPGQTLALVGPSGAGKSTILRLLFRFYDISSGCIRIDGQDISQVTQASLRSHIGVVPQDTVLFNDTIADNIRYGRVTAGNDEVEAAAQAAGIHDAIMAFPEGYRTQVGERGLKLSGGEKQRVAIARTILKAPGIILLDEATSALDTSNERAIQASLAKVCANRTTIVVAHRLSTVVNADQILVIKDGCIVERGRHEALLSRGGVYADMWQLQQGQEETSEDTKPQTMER
Granule exo inh = lytic granule exocytosis inhibition | 0.66% of 360,000 active | inhibition, % at 10 µM | TALL-104 LAMP-1 surface exposure, flow cytometry; cells stimulated with thapsigargin and PMA | AID 651702;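 active = inhibition above about 55%, limit read from the data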
rCAG binder conf = r(CAG) RNA repeat binding, confirmation; shares compounds with rCAG RNA binder; TO-PRO-1 dye displacement fluorescence; 70% of 4,300 active; inhibition, % at 3 µM;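 active = inhibition above a per-plate cutoff, the mean inhibition of sample wells plus 3 SD, cut at about 35% in these data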;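 also: loss of TO-PRO-1 fluorescence as compound displaces dye from 1x1 AA loop RNA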
DNA CAG counter = disrupts DNA CAG TO-PRO-1 complex, flagging rCAG hits | shares compounds with rCAG RNA binder | d(CAG) DNA oligo TO-PRO-1 dye displacement, fluorescence | inhibition, % at 3 µM | 94% of 4,300 active | AID 652068;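 active = inhibition above its plate's cutoff, the mean test-well inhibition plus 3 SD, cut at about 4.8% in these data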;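 also: hits displace the dye from DNA and so lower well fluorescence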
dCAG dye DR = DNA CAG dye complex inhibition, dose response counter-screen; shares compounds with rCAG RNA binder; 20% of 250 active; IC50, µM; DNA CAG/GTC duplex TO-PRO-1 dye displacement fluorescence; AID 686960; in the data active = IC50 below about 10 µM
A number is an active result; i = inactive; nt = not tested or not shown; ! = not active in a repeat.

SMILES	rCAG RNA binder	PG9 binder	ABCB6 inh MLPCN	Granule exo inh	rCAG binder conf	DNA CAG counter	others
NS(=O)(=O)c1ccc(CCNC(=O)c2ccc(C(=O)c3ccccc3)cc2)cc1	i	i	i	i	nt	nt
O=C1C=C(c2ccccc2)C(c2ccccc2)C1 (stereo unspecified)	i	i	i	i	nt	nt
CC1=C(C(=O)Nc2ccccc2)C(c2ccc(C)o2)n2c(s/c(=C/c3ccccc3)c2=O)=N1 (stereo unspecified)	i	i	i	i	nt	nt
O=c1nc2ccc(Cl)cn2c2ccc(S(=O)(=O)N3CCCCC3)cc12	41	i	i	i	i	4.4
O=C(COC(=O)Cn1[nH]c(=O)c2ccccc2c1=O)NNC(=O)c1ccccc1	i	i	i	i	nt	nt
O=C(NC(=S)Nc1ccccn1)c1cccc([N+](=O)[O-])c1	i	i	i	i	nt	nt
O=C1/C(=C\c2ccccn2)SC(=S)N1c1ccc(S(=O)(=O)Nc2nccs2)cc1	65	i	i	i	83	52
COc1ccccc1NC(=O)C1=C(C)NC(SCC(=O)Nc2ccc(C(=O)O)cc2)=C(C#N)C1c1cccs1 (stereo unspecified)	46	i	i	i	39	12
COC(=O)c1ccc(COc2ccccc2/C=C/C(=O)c2ccc(OCC(=O)O)cc2)cc1	56.0	i	i	i	64.3	23.8
COc1cc(/C=N/Nc2ccc(Cl)c(C(=O)O)c2)ccc1OC(=O)c1cccs1	54.3	i	i	i	69.0	29.9
O=C(COCC(=O)N/N=C/c1ccccc1F)N/N=C/c1ccccc1F	i	i	i	i	nt	nt
O=C(Oc1ccc2ccccc2c1)c1ccco1	i	i	i	i	nt	nt
CCOc1ccc2nc(NC(=O)Nc3cccs3)sc2c1	63.6	i	i	i	i	28.2
Cc1cccc(NS(=O)(=O)c2nnc(NC(=O)c3ccc(C)c(C)c3)s2)c1	40.9	i	i	i	36.7	14.5
COc1ccc2nc(C)cc(N3CCOCC3)c2c1	i	i	i	i	nt	nt
Cc1ccc(S(=O)(=O)Nc2ccc3c(c2)C(=O)c2ccccc2-3)cc1	37	i	i	i	i	7.0
CCCCCCCCN1C(=O)[C@@H](CC(=O)NCCCN2CCCC2=O)C[C@@]2(C(=O)OC)C1=C[C@H](C(C)(C)C)O[C@@H]2C	i	i	nt	nt	nt	nt
COc1cc(OC)c(OC)cc1CN(C)CC1CCCN(CCc2ccccc2F)C1 (stereo unspecified)	i	i	i	i	nt	nt
Cc1ccc2c(c1)c(Sc1ccccc1)c(CC(=O)O)n2C	35	i	i	i	i	5.2
Cc1ccc(C(=O)O)cc1NC(=S)NC(=O)c1ccc(-c2ccccc2)cc1	55	i	i	i	67	20
CC[C@@H]1C=C(C(=O)O)[C@H](c2ccc(Br)cc2)N1S(=O)(=O)c1ccc(C)cc1	i	i	i	i	nt	nt
Cc1cc(/C=C2\SC(=S)NC2=O)c(C)[nH]1	35	i	i	i	i	6.9
CCc1nnc(NC(=O)c2ccc(S(=O)(=O)N(CC)CC)cc2)s1	i	i	i	i	nt	nt
Cc1cc(/C=C2\SC(=S)NC2=O)c(C)n1-c1cccc(O)c1	52	i	i	i	35	14
CC(=O)Nc1ccc(NC(=O)C(C)OC(=O)c2ccc(S(=O)(=O)N3CCCCCC3)cc2)cc1 (stereo unspecified)	i	i	i	i	nt	nt
SMILES	rCAG RNA binder	PG9 binder	ABCB6 inh MLPCN	Granule exo inh	rCAG binder conf	DNA CAG counter	others
CC(=O)c1sc(NS(=O)(=O)c2ccc(C)cc2)nc1C	i	i	i	i	nt	nt
Cc1cccc(NS(=O)(=O)c2nnc(NC(=O)C3CCCCC3)s2)c1	37.2	i	i	i	i	5.3
COc1ccc(NC(=O)C2CC(=O)N(c3ccccc3F)C2)cc1S(=O)(=O)N1CCCCC1 (stereo unspecified)	i	i	i	i	nt	nt
COc1ccc(N(CC(=O)Nc2cccc(C(F)(F)F)c2)S(=O)(=O)c2c(C)[nH]c(=O)[nH]c2=O)cc1	37	i	i	i	i	8.3
Cc1ccccc1Nc1nc(N)nc(COC(=O)c2ccco2)n1	i	i	i	i	nt	nt
CCc1nnc(NS(=O)(=O)c2ccc(NC(=O)c3ccccc3OC)cc2)s1	49	i	i	i	i	6.0
Cc1nc(C)c(-c2csc(Nc3ccc(O)c(C(=O)O)c3)n2)s1	35	i	i	i	i	6.2
Nc1nc2c(ncn2[C@@H]2O[C@H](C(=O)NCC(c3ccccc3)c3ccccc3)[C@@H](O)[C@H]2O)c(=O)[nH]1	i	i	nt	nt	nt	nt
O=c1[nH]n2c(=O)c3c([nH]c2c1N=Nc1cccc(Cl)c1)CCC3	84.7	i	i	i	72.8	30.9	dCAG dye DR=8.41
COc1ccccc1/C=C/C=c1\sc2nc(=O)c(Cc3ccccc3)nn2c1=O	40	i	i	i	50	22
COc1cc(C2(O)CCCCC2C)cc(OC)c1OC (stereo unspecified)	i	i	i	i	nt	nt
O=c1[nH]n2c(=O)c3c([nH]c2c1N=Nc1cccc(C(F)(F)F)c1)CCCC3	98.8	i	i	i	76.4	42.3
Brc1cccc(CSc2nnc(-c3ccncc3)o2)c1	i	i	i	i	nt	nt
C[C@@H]1ON(C)[C@H]2C[C@H]3c4[nH]c5cccc(-c6ccccc6F)c5c4CCN3C(=O)[C@@H]12	i	i	nt	nt	nt	nt
Nc1ccccc1S(=O)(=O)C(F)F	i	i	i	i	nt	nt
c1coc(-c2nc(-c3ccco3)c(-c3ccco3)nc2-c2ccco2)c1	67.8	i	nt	nt	44.6	20.7	dCAG dye DR=6.63
CCCSc1ccc([C@@H]2[C@@H]3C(=O)N(C)C(=O)[C@@H]3[C@]3(C(=O)OC)CCCN23)cc1OC	nt	nt	i	i	nt	nt
Cc1ccsc1/C=N/NC(=O)c1cccc(S(=O)(=O)Nc2ccccc2Cl)c1	46.8	i	i	i	39.9	14.4
O=c1c(O)c(-c2cc(O)c(O)c(O)c2)oc2cc(O)cc(O)c12	47.1	i	i	i	55.9	18.7	dCAG dye DR=i
Cc1cccc(NC(=O)COc2ccc(/C=N\n3cnnc3)cc2)c1	i	i	i	i	nt	nt
CCc1ccc(NC(=O)CN(c2ccc(OC)cc2)S(=O)(=O)c2c(C)[nH]c(=O)[nH]c2=O)cc1	40	i	i	i	i	i
Cc1ccc(S(=O)(=O)Nc2ccc3cn[nH]c3c2)cc1	47	i	i	i	i	i
CCn1c(=NC(=O)c2cccc(N3C(=O)CCC3=O)c2)sc2c(OC)ccc(OC)c21	i	i	i	i	nt	nt
O=C(O)c1cc(-c2ccc(/C=N/Nc3ccc(Cl)cc3)o2)ccc1Cl	67	i	i	i	67	28
NS(=O)(=O)c1ccc2c(c1)C1C=CCC1C(C1CC=CCC1)N2 (stereo unspecified)	61.7	i	i	i	i	13.9
CN1C(=O)/C(=C/c2ccc(OC(=O)c3ccco3)cc2)SC1=S	i	i	i	i	nt	nt
C=CCc1cc(C=O)cc(OCC)c1OCc1ccc(Cl)cc1	i	i	i	i	nt	nt

Screening data as filed in PubChem.
